MRP-1 activ: activates MRP-1; H69AR cells + doxorubicin, viability rescue, CellTiter-Glo; viability increase, % at 10 µM; 140,000 compounds, 0.61% hits;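 active = viability gain under doxorubicin at or above a set limit, the compound median plus 3 SD, cut at about 4.7% in these data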;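 also: MRP-1 overexpressing cells given doxorubicin 25 µM after compound pretreatment; 18-22 h compound pretreatment then 72 h with doxorubicin before readout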
CD11b adhes enh: enhancers of human CD11b/CD18 binding to fibrinogen | activation, % at 10 µM | AID 1499 | K562 CD11b/CD18 adhesion to fibrinogen, ATPlite luminescence | 93,000 compounds, 0.07% hits | P05107+P11215;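 active = 10 µM primary screen giving 50% or more activity, confirmed by 40% or more on retest at that dose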
Target sequence (P05107 whole entry, looked up, other chains not shown): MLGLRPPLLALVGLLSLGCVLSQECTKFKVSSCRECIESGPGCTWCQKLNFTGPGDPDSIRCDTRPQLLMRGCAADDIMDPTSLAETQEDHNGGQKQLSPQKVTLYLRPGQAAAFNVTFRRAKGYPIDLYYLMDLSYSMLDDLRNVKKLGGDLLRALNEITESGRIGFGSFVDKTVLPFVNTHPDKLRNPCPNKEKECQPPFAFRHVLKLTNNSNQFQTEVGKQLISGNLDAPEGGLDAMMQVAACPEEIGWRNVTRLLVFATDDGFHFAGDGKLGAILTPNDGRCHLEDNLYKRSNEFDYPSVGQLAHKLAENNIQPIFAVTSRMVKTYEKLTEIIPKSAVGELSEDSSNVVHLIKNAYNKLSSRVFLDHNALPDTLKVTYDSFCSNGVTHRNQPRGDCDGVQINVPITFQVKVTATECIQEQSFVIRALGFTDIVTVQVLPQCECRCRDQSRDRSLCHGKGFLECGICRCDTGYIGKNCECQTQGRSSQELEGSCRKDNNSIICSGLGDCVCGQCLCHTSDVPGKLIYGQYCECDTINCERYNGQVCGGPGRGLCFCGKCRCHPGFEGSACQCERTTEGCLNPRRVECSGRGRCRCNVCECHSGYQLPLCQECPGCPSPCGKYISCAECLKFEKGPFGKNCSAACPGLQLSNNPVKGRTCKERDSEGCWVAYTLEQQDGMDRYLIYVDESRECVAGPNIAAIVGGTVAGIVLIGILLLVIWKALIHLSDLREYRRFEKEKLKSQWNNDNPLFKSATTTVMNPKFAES
Mac1 fbg inh: blocks human CD11b/CD18 adhesion to fibrinogen | K562 CD11b/CD18 adhesion to fibrinogen, ATPlite luminescence; Mn2+ added to activate the integrin | inhibition, % at 10 µM | 93,000 compounds, 0.54% hits | AID 1497;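 active = primary inhibition of 50% or more at 10 µM, then 40% or more on retest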
Phagocytosis inh: macrophage phagocytosis inhibition; J774A.1 macrophage IgG-bead phagocytosis, imaging; inhibition, % at 5 µM; 110,000 compounds, 0.07% hits; AID 1029;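 active = inhibition above the mean of the plate negative controls plus 5 SD, cut at about 13% in these data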;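 also: phagocytic index as fraction of beads internalized from green versus red external bead signal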
SDO1 yeast rescue: sdo1-depleted yeast growth rescue | S. cerevisiae sdo1-depleted JHY4D growth rescue, OD600 30 h; stronger effect = higher value; pdr5 snq2 efflux-pump mutant strain | z-score at 10 µM | 140,000 compounds, 0.21% hits;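 active = z-score above 3 at both the 24 hr and the 30 hr optical density reads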
MRP reversal: reverses drug resistance mediated by MRP; H69AR cells + 2 uM doxorubicin, CellTiter-Glo, 72 h; differential viability (reversal), % at 10 µM; 85,000 compounds, 0.04% hits;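 active = viability drop by adding the cancer drug above about 55%, with treated viability meeting a 40% cutoff, limit read from the data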;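 also: larger differential means the compound sensitizes cells more to doxorubicin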
A number is an active result; 0 = inactive; - = no result given; [ ] = dose if it differs, or a comment. Only some compounds are listed: those with a hit (about 1.3% of all), similar ones and a draw of the others.

SMILES	MRP-1 activ	CD11b adhes enh	Mac1 fbg inh	Phagocytosis inh	SDO1 yeast rescue	MRP reversal
O=[N+]([O-])c1ccc(N/N=C/c2cn(Cc3ccc(F)cc3)c3ccccc23)nc1	0	0	0	0	0	-
O=c1cc(-c2ccccc2Cl)oc2ccc([N+](=O)[O-])c(O)c12	0	-	-	-	0	-
CCOC(=O)C1=C(C)Nc2sc(C(=O)c3ccc(OC)cc3)c(N)c2C1c1ccc(C(=O)OC)cc1 (configuration not stated)	7.3	-	-	0	0	-
O=C(O)CCCN1C(=O)/C(=C/c2ccc(-c3nc4ccccc4s3)o2)SC1=S	0	0	93.2	0	0	-
Cc1ccc(S(=O)(=O)c2c(C)nn(C(C)(C)C)c2OC(=O)c2ccco2)cc1	0	0	0	0	0	0
CCn1nc([N+](=O)[O-])c(C(C#N)c2nc3cc(C(F)(F)F)ccc3s2)c(Cl)c1=O (configuration not stated)	0	0	93.8	0	0	-
O=C(/C=C/c1ccccc1)Nc1cc(S(=O)(=O)N2CCOCC2)ccc1N1CCCC1	0	-	-	0	0	-
COc1ccc(NC(=O)c2c(F)cccc2F)cc1S(=O)(=O)Nc1ccc(Br)cc1	6.3	-	-	0	0	-
O=C1c2oc3ccccc3c(=O)c2C(c2cccc(Br)c2)N1Cc1ccco1 (configuration not stated)	0	60	0	0	0	0
COc1ccc(NC(=O)c2cc(SC)ccc2Cl)cc1	0	0	0	0	0	-
N#Cc1c(-c2ccco2)nc(SCC(=O)Nc2cccc(Cl)c2)[nH]c1=O	5.5	0	0	0	0	0
COc1ccccc1CNC(=O)CN1CCN(Cc2ccc(Cl)cc2)C1=O	-	-	-	-	-	0
C/C(N)=C(/C#N)C(=O)CSc1nc2cc(Cl)ccc2s1	0	0	0	0	0	-
CN1c2ccccc2C(O)=C(C(=S)Nc2ccc(Cl)cc2)S1(=O)=O	0	0	52.4	0	0	-
CN=c1scc(C)n1/N=C/c1ccc(O)c(O)c1O	12.2	0	0	0	0	0
S=C(NCc1ccccn1)Nc1ccccc1Cl	8.2	-	-	0	0	-
Cc1ccc2c(c1)c1c3n2CCCN(Cc2ccccc2)C3CCC1 (configuration not stated)	0	0	0	37.5[artifact]	0	0
O=c1cc(-c2ccccc2Cl)oc2c([N+](=O)[O-])c(O)cc(O)c12	6.5	-	-	-	0	-
COc1ccc(-c2csc(NC(=O)c3cc(-c4cccs4)nc4ccccc34)n2)c(OC)c1	4.8	0	0	0	0	-
CNc1oc(-c2ccc(C)cc2)nc1P(=O)(c1ccccc1)c1ccccc1	7.4	-	-	-	0	-
CC(Sc1nncn1C)C(=O)Nc1ccc(Cl)cn1 (configuration not stated)	4.9	0	0	0	0	-
CCOc1ccccc1C(=O)Nc1cccc(-c2nnc(-c3ccccc3)o2)c1	0	0	0	0	0	0
COc1ccc(-n2c(-c3ccc(Br)cc3)c[n+]3c2CCc2ccccc2-3)cc1	0	-	-	0	0	-
CCOC(=O)C1CCCN(Cc2ccc(OC)cc2OC)C1 (configuration not stated)	30	0	0	0	0	0
CCC(C)(C)C1CCC(=NNC(=O)c2ccoc2C)CC1 (configuration not stated)	0	0	0	0	0	-
SMILES	MRP-1 activ	CD11b adhes enh	Mac1 fbg inh	Phagocytosis inh	SDO1 yeast rescue	MRP reversal
CCOc1ccc2[nH]c(=O)c(C(c3nnnn3Cc3ccco3)N3CCCC(C)C3)cc2c1 (configuration not stated)	0	0	0	0	0	0
CC(C)C(=O)N1CCN(c2ccccc2NC(=O)c2cccc(Cl)c2)CC1	0	-	-	-	0	78.1
CCCCOCCCNc1ncnc2c1[nH]c1ccccc12	0	0	100.3	0	0	0
CCOC(=O)C(C(=O)Nc1nc2ccccc2s1)C1CCCCC1 (configuration not stated)	7.1	-	-	-	0	0
COc1ccc(-c2ocnc2C(=O)Nc2ccccc2N2CCCCC2)cc1	7.2	0	0	0	0	0
Cc1cccc(C(=O)NNC(=O)c2ccc(-c3ccccc3)cc2)c1	0	-	-	-	0	-
O=C(CSc1nc2c(c(=O)[nH]1)CCC2)Nc1cccc(Cl)c1	0	0	0	0	0	0
CCNC(=S)NNC(=O)c1cc(-c2cc(C)ccc2C)nc2ccccc12	0	0	0	-	0	-
Cc1c(C(=O)NN2CCN(C)CC2)cccc1[N+](=O)[O-]	0	-	-	-	0	-
O=C(CSc1nnc(COc2ccccc2)n1-c1ccccc1)c1cccs1	0	0	0	0	0	0
Cc1ccc(-c2noc(C3CCCN(S(=O)(=O)c4ccc5ccccc5c4)C3)n2)o1 (configuration not stated)	7.3	53.3	0	0	0	0
COc1ccccc1OCC(=O)c1[nH]c(C)c(C(C)=O)c1C	0	-	-	-	0	0
CN(c1ccc(O)cc1)c1nc(-c2ccccc2)cs1	0	-	-	0	0	0
COc1ncnc2c1oc1nc(CC(C)C)c3c(c12)CCCC3	7.2	0	0	0	0	0
CCCCNS(=O)(=O)c1ccc2nc(SCC(=O)Nc3sccc3C#N)[nH]c2c1	0	0	102.2	0	0	0
Cc1ccc(S(=O)(=O)N2C(=S)SCC2(C)C)cc1	0	0	0	0	0	0
O=C(O)CCCCCN1C(=O)/C(=C\c2ccncc2)SC1=S	0	-	-	0	0	-
CCOc1ccccc1N(C(=O)c1snc(C(N)=O)c1N)C(C(=O)NCCC(C)C)c1ccco1 (configuration not stated)	5.3	0	0	0	0	0
CCN(CC)S(=O)(=O)c1ccc(OC)c(NC(=S)Nc2cccc(C)c2)c1	0	-	-	0	0	-
CCn1c(CCC(=O)Nc2nc3c(s2)CCCC3)nc2cc(S(=O)(=O)N(C)C)ccc21	0	0	0	-	0	0
CC1=CC(C)(C)N(S(=O)(=O)c2ccc(C)cc2)c2cc(C)ccc21	0	0	79	0	0	0
CC1S/C(=C(\C#N)C(=O)NCc2ccco2)N(c2ccc(F)cc2)C1=O (configuration not stated)	0	0	0	0	0	0
Cc1ccc(C(=O)N/N=C(/CC(=O)c2cccs2)C(F)(F)F)cc1	0	0	97.6	0	0	-
Cc1ccc(-c2cc(C(F)F)n3ncc(C(=O)Nc4c(C)nn(Cc5ccccc5Cl)c4C)c3n2)cc1	0	-	-	-	0	-
Cc1ccc2oc(=O)cc(/C=C/c3ccccc3)c2c1	0	-	-	0	0	-
COc1ccc(OC)c(Nc2nc(N)nc(-c3cc4ccccc4o3)n2)c1	0	0	0	36	0	0
O=C(NCCc1ccc2c(c1)OCCO2)c1cc(F)cc(F)c1	4.7	0	0	0	0	-

Screening results as filed in PubChem.
